According to the supplement of paper PMC8728848:
Shown is part of a subset that was picked to be rich in the strongest signals.

Key:
Assay in all cases: glycan array binding signal (z-score within array); higher = stronger binding
Details in all cases: glycan notation: IUPAC condensed, linker removed
Fuc(a1-2)Gal(b1-3)GalNAc = target: Fuc(a1-2)Gal(b1-3)GalNAc
How it was run: (§1)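 The Consortium for Functional Glycomics database supplied 3228 glycan arrays, of which those lacking an available protein sequence were dropped. The binding signal, a within-array Z-score, was averaged across arrays of the same protein sequence and across linkers. Negative scores can be read as non-binding.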

Fuc(a1-2)Gal(b1-4)Glc6S = target: Fuc(a1-2)Gal(b1-4)Glc6S
How it was run: as §1

[1] = target: Fuc(a1-2)Gal(b1-4)[Fuc(a1-3)]GlcNAc(b1-2)Man(a1-3)[Fuc(a1-2)Gal(b1-4)[Fuc(a1-3)]GlcNAc(b1-2)Man(a1-6)]Man(b1-4)GlcNAc(b1-4)GlcNAc
How it was run: as §1

[2] = target: Fuc(a1-2)[Gal(a1-3)]Gal(b1-3)GlcNAc(b1-2)Man(a1-3)[Fuc(a1-2)[Gal(a1-3)]Gal(b1-3)GlcNAc(b1-2)Man(a1-6)]Man(b1-4)GlcNAc(b1-4)GlcNAc
How it was run: as §1

[3] = target: Fuc(a1-2)[Gal(a1-3)]Gal(b1-4)Glc
How it was run: as §1

Gal(a1-3)Gal = target: Gal(a1-3)Gal
How it was run: as §1

[4] = target: Gal(a1-4)Gal(b1-3)GlcNAc(b1-2)Man(a1-3)[Gal(a1-4)Gal(b1-3)GlcNAc(b1-2)Man(a1-6)]Man(b1-4)GlcNAc(b1-4)GlcNAc
How it was run: as §1

Gal(b1-3)GalNAc = target: Gal(b1-3)GalNAc
How it was run: as §1

[5] = target: Gal(b1-3)GlcNAc(b1-2)Man(a1-3)[Gal(b1-3)GlcNAc(b1-2)Man(a1-6)]Man(b1-4)GlcNAc(b1-4)GlcNAc
How it was run: as §1

[6] = target: Gal(b1-3)GlcNAc(b1-3)Gal(b1-4)GlcNAc
How it was run: as §1

[7] = target: Gal(b1-3)[Neu5Ac(b2-6)]GalNAc
How it was run: as §1

Gal(b1-4)Glc = target: Gal(b1-4)Glc
How it was run: as §1

[8] = target: Gal(b1-4)GlcNAc(b1-3)[Gal(b1-4)GlcNAc(b1-6)]Gal(b1-4)GlcNAc
How it was run: as §1

[9] = target: Gal(b1-4)GlcNAc(b1-3)[Gal(b1-4)GlcNAc(b1-6)]GalNAc
How it was run: as §1

Gal4S(b1-4)GlcNAc = target: Gal4S(b1-4)GlcNAc
How it was run: as §1

Gal4S6S(b1-4)GlcNAc = target: Gal4S6S(b1-4)GlcNAc
How it was run: as §1

GalNAc(b1-3)Gal = target: GalNAc(b1-3)Gal
How it was run: as §1

Glc(a1-6)Glc(a1-6)Glc = target: Glc(a1-6)Glc(a1-6)Glc
How it was run: as §1

Glc(b1-6)Glc = target: Glc(b1-6)Glc
How it was run: as §1

[10] = target: GlcNAc(a1-4)Gal(b1-4)GlcNAc(b1-3)Gal(b1-4)[Fuc(a1-3)]GlcNAc(b1-3)Gal(b1-4)[Fuc(a1-3)]GlcNAc
How it was run: as §1

[11] = target: GlcNAc(b1-2)[GlcNAc(b1-4)]Man(a1-3)[GlcNAc(b1-2)Man(a1-6)]Man(b1-4)GlcNAc(b1-4)GlcNAc
How it was run: as §1

[12] = target: GlcNAc(b1-3)[GlcNAc(b1-6)]Gal(b1-4)GlcNAc
How it was run: as §1

[13] = target: GlcNAc(b1-4)Gal(b1-4)GlcNAc
How it was run: as §1

[14] = target: GlcNAc(b1-4)GlcNAc(b1-4)GlcNAc
How it was run: as §1

[15] = target: Neu5Ac(a2-3)Gal(b1-3)[Fuc(a1-4)]GlcNAc
How it was run: as §1

[16] = target: Neu5Ac(a2-3)Gal(b1-4)GlcNAc(b1-2)Man(a1-3)[GlcNAc(b1-2)Man(b1-4)GlcNAc(b1-2)Man(a1-6)]Man(b1-4)GlcNAc(b1-4)GlcNAc
How it was run: as §1

[17] = target: Neu5Ac(a2-3)Gal(b1-4)GlcNAc(b1-6)[Neu5Ac(a2-3)Gal(b1-3)]GalNAc
How it was run: as §1

[18] = target: Neu5Ac(a2-3)Gal(b1-4)[Fuc(a1-3)]GlcNAc(b1-3)Gal
How it was run: as §1

[19] = target: Neu5Ac(a2-3)Gal(b1-4)[Fuc(a1-3)]GlcNAc(b1-6)[Neu5Ac(a2-3)Gal(b1-3)]GalNAc
How it was run: as §1

[20] = target: Neu5Ac(a2-3)Gal(b1-4)[Fuc(a1-3)]GlcNAc6S
How it was run: as §1

Neu5Ac(a2-3)GalNAc = target: Neu5Ac(a2-3)GalNAc
How it was run: as §1

Neu5Ac(a2-6)Gal(b1-4)Glc = target: Neu5Ac(a2-6)Gal(b1-4)Glc
How it was run: as §1

[21] = target: Neu5Ac(a2-6)Gal(b1-4)GlcNAc(b1-2)Man(a1-3)[GlcNAc(b1-2)Man(a1-6)]Man(b1-4)GlcNAc(b1-4)GlcNAc
How it was run: as §1

[22] = target: Neu5Ac(a2-8)Neu5Ac(a2-3)[GalNAc(b1-4)]Gal(b1-4)Glc
How it was run: as §1

[23] = target: Neu5Ac(a2-8)Neu5Ac(a2-8)Neu5Ac(a2-8)Neu5Ac(a2-3)[GalNAc(b1-4)]Gal(b1-4)Glc
How it was run: as §1

[24] = target: Neu5Gc(a2-3)Gal(b1-3)[Fuc(a1-4)]GlcNAc
How it was run: as §1

Neu5Gc(a2-6)GalNAc = target: Neu5Gc(a2-6)GalNAc
How it was run: as §1

B1: CLEC9a (Mus musculus), Q8BRU4 (protein)
chain: MHAEEIYTSLQWDIPTSEASQKCQSPSKCSGAWCVVTMISCVVCMGLLATSIFLGIKFFQVSSLVLEQQERLIQQDTALVNLTQWQRKYTLEYCQALLQRSLHSGSDCSPCPHNWIQNGKSCYYVFERWEMWNISKKSCLKEGASLFQIDSKEEMEFISSIGKLKGGNKYWVGVFQDGISGSWFWEDGSSPLSDLLPAERQRSAGQICGYLKDSTLISDKCDSWKYFICEKKAFGSCI
glycan array binding signal (z-score) (Fuc(a1-2)Gal(b1-3)GalNAc): 0.078
glycan array binding signal (z-score) (Fuc(a1-2)Gal(b1-4)Glc6S): 0.626
glycan array binding signal (z-score) [1]: 2.21
glycan array binding signal (z-score) [2]: 3.03
glycan array binding signal (z-score) [3]: 1.11
glycan array binding signal (z-score) (Gal(a1-3)Gal): 1.37
glycan array binding signal (z-score) [4]: 3.35
glycan array binding signal (z-score) (Gal(b1-3)GalNAc): -0.657
glycan array binding signal (z-score) [5]: 1.97
glycan array binding signal (z-score) [6]: 1.18
glycan array binding signal (z-score) [7]: 1.89
glycan array binding signal (z-score) (Gal(b1-4)Glc): -0.825
glycan array binding signal (z-score) [8]: 0.779
glycan array binding signal (z-score) [9]: 1.87
glycan array binding signal (z-score) (Gal4S(b1-4)GlcNAc): 1.88
glycan array binding signal (z-score) (Gal4S6S(b1-4)GlcNAc): -1.4
glycan array binding signal (z-score) (GalNAc(b1-3)Gal): 0.273
glycan array binding signal (z-score) (Glc(a1-6)Glc(a1-6)Glc): -0.171
glycan array binding signal (z-score) (Glc(b1-6)Glc): 0.001
glycan array binding signal (z-score) [10]: 0.915
glycan array binding signal (z-score) [11]: 4.01
glycan array binding signal (z-score) [12]: -1.89
glycan array binding signal (z-score) [13]: 0.714
glycan array binding signal (z-score) [14]: 2.95
glycan array binding signal (z-score) [15]: -0.871
glycan array binding signal (z-score) [16]: 2.01
glycan array binding signal (z-score) [17]: -0.1
glycan array binding signal (z-score) [18]: -1.7
glycan array binding signal (z-score) [19]: 1.35
glycan array binding signal (z-score) [20]: -0.627
glycan array binding signal (z-score) (Neu5Ac(a2-3)GalNAc): -1.07
glycan array binding signal (z-score) (Neu5Ac(a2-6)Gal(b1-4)Glc): 0.132
glycan array binding signal (z-score) [21]: -0.365
glycan array binding signal (z-score) [22]: 0.872
glycan array binding signal (z-score) [23]: 2.43
glycan array binding signal (z-score) [24]: -0.987
glycan array binding signal (z-score) (Neu5Gc(a2-6)GalNAc): -0.83
